Results reported in ChEMBL document CHEMBL1201862, “PubChem BioAssay data set” (2004).
The whole screen tested about 400,000 compounds, of which about 2,100 (0.53%) were called active. Another 14% or so got no clear call; they are omitted. This is one part of a sample in which actives are shown more often than they occur. How the calls were made is not given here.

Each molecule was assayed against Ataxin-2 (Homo sapiens) (UniProt Q99700) (assay: qHTS for Inhibitors of ATXN expression.).
Ataxin-2 (Homo sapiens), sequence (Q99700 whole entry): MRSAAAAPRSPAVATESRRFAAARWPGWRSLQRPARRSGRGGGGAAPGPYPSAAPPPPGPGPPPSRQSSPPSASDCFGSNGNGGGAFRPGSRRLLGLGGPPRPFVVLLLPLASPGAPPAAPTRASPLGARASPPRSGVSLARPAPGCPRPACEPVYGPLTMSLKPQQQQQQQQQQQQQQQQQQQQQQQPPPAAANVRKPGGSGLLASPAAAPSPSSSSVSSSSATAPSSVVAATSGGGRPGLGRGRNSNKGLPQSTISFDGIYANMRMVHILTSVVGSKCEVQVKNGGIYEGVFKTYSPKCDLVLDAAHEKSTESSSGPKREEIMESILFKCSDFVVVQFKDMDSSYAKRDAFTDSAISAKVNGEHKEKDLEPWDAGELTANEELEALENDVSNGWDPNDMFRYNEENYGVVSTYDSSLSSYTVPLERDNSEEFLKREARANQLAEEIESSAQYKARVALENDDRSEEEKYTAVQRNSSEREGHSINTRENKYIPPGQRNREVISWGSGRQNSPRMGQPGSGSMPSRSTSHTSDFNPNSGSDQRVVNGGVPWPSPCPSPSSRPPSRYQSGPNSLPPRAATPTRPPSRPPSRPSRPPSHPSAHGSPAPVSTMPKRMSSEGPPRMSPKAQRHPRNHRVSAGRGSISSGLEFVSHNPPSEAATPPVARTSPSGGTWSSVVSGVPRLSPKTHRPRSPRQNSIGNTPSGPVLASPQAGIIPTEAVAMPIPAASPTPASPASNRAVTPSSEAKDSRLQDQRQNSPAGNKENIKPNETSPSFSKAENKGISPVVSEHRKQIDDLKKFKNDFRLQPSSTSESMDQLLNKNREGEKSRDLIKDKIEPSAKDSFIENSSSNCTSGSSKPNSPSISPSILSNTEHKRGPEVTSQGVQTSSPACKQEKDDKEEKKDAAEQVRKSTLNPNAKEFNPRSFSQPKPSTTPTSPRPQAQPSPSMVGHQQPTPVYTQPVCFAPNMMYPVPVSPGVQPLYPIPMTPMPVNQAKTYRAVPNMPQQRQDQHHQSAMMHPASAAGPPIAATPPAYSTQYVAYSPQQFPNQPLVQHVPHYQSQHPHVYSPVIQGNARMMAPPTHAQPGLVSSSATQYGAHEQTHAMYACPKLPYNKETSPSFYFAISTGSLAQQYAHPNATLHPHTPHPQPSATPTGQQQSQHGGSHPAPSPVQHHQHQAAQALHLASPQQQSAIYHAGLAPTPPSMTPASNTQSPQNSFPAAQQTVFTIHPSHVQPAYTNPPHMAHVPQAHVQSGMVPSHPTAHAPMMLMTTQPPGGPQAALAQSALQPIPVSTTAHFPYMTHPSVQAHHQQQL
Format: functional
`COc1ccc(NC(=O)Cn2nc(C(=O)O)c3ccccc3c2=O)cc1Cl` was tested, and the Potency was “inactive”.
`COC(=O)c1cc(-c2cc(OC)ccc2OC)nc2c1c(=O)n(C)c(=O)n2Cc1ccccc1` was tested, and the Potency was “inactive”.
`C=CC(=O)/N=c1\sc2ccccc2n1-c1ccccc1` was tested, and the Potency was 37.7 µM (active).
In the case of `COc1ccc(NC(=O)N(C)[C@H]2C[C@H]3c4[nH]c5ccc(-c6cccc(C)c6)cc5c4CCN3C[C@H]2[C@H](C)O)cc1`, the Potency is reported as 39.8 µM (active).
With `COc1ccc(CNC2=NC(=O)CC(C(=O)Nc3ccc([N+](=O)[O-])cc3C)S2)cc1` (centres undefined) the Potency was “inactive”.
For `COc1cccc(N2C(=O)C3CCCN3C2=S)c1` (centres undefined), the Potency was “inactive”.
`O=S(=O)(CC(CN1CCCCC1)N1CCCCC1)c1ccccc1` (centres undefined) was tested, and the Potency was 31.6 µM (active).
In the case of `COc1cc(N2C(=O)C=CC2=O)ccc1N1C(=O)C=CC1=O`, the Potency is reported as 15 µM (active).
`COc1ccc(CN2C(=O)c3cccnc3C2=O)cc1S(=O)(=O)N1CCOc2ccccc21` was tested, and the Potency was “inactive”.
For `CCC(=O)OCCNc1cc(Sc2nccn2C)c2nonc2c1[N+](=O)[O-]`, the Potency was 35.5 µM (active).
In the case of `COc1ccccc1-c1ccc(SCc2cccc(F)c2)nn1`, the Potency is reported as “inactive”.
For `O=C(NC1CCCC1)C(c1ccc(Cl)cc1)N(Cc1ccc(F)cc1)C(=O)CCl` (centres undefined), the Potency was 39.8 µM (active).
With `CCN(CC)S(=O)(=O)c1ccc(C(=O)N(c2ccc(C)cc2)C2C=CS(=O)(=O)C2)cc1` (centres undefined) the Potency was “inactive”.
For `Cc1ccccc1Nc1nc(N)nc(CN(C)Cc2ccccc2Cl)n1`, the Potency was “inactive”.
With `COc1ccc(C(=O)NCCNc2nc3c(C)cccc3cc2C#N)cc1` the Potency was “inactive”.
With `CC1(C)CC(N/C=C2/C(=O)N(Cc3ccc4c(c3)OCO4)C(=O)c3ccccc32)CC(C)(C)N1` the Potency was 21.2 µM (active).
In the case of `CCCCOCCCNC(=O)C[C@@H]1C[C@@]2(C(=O)OC)CCCCC=C2N(Cc2cccc3ccccc23)C1=O`, the Potency is reported as 28.2 µM (active).
With `COc1cc(/C=C2\C=CC(=O)O2)cc(OC)c1` the Potency was “inactive”.
`COc1ccc(OCC(=O)Nc2nccs2)cc1` was tested, and the Potency was “inactive”.
With `COc1ccc(NC(=O)CON=CC(=O)Nc2ccc(C)cc2)c(OC)c1` the Potency was “inactive”.
`Cc1ccc2[nH]c(/C(C#N)=C/c3ccc(-c4ccccc4C(=O)O)o3)nc2c1` was tested, and the Potency was “inactive”.
`COc1ccccc1C1CN(c2ccc(F)cc2F)N=C1c1cccs1` (centres undefined) was tested, and the Potency was “inactive”.
With `COc1ccc(C2CC(c3cccc(C(F)(F)F)c3)=NN2c2ccc(S(N)(=O)=O)cc2)cc1` (centres undefined) the Potency was “inactive”.
In the case of `CC1=C(C(=O)N2CCCC(C(=O)c3cccc(C(F)(F)F)c3)C2)OCCO1` (centres undefined), the Potency is reported as “inactive”.
With `CN(C)c1ccc(/C=C/c2ccc3ccccc3n2)cc1` the Potency was “inactive”.
For `COc1cc(/C=C(\C#N)c2ccccn2)ccc1OCc1ccccc1`, the Potency was “inactive”.
With `O=C(O)c1ccc(N/N=C/c2ccc(-c3cc(Cl)ccc3Cl)o2)cc1` the Potency was “inactive”.
With `O=C(N/N=C/c1cn(CCOc2ccccc2)c2ccccc12)c1ccncc1` the Potency was “inactive”.
For `COC(C/C=C/C(=O)[C@H](C)OCc1ccccc1)OC`, the Potency was 39.8 µM (active).
In the case of `FC(F)(F)c1nnc(-c2ccccc2)nc1Sc1ccccc1`, the Potency is reported as 39.8 µM (active).
For `CCOC(=O)c1cc2c(=O)n3ccccc3nc2n(Cc2ccco2)/c1=N\C(=O)c1ccccc1Br`, the Potency was “inactive”.
In the case of `CC(C)(C)c1ccc(SCCc2cccnc2)cc1`, the Potency is reported as “inactive”.
In the case of `COC(=O)[C@@]1(Cc2ccc(F)cc2)[C@H]2c3cc(C(=O)N(C)C)n(Cc4ccc(C)o4)c3C[C@H]2CN1C(=O)c1ccccc1`, the Potency is reported as 35.5 µM (active).
`CC(C)CC1C(=O)N(Cc2cn(Cc3ccco3)nn2)CCS(=O)(=O)N1Cc1ccc(-c2cccc(CO)c2)cc1` (centres undefined) was tested, and the Potency was 35.5 µM (active).
`CCc1ccc(S(=O)(=O)N2CCN(Cc3ccco3)CC2)cc1` was tested, and the Potency was “inactive”.
With `CC(C)(C)c1cc(C(=O)NN)n(Cc2ccc(F)cc2)n1` the Potency was “inactive”.
In the case of `C#CCOCCOCCOCCNc1nc(N2CCOCC2)nc(N2CCN(C(=O)[C@H]([C@@H](C)CC)n3cc([C@@H](N)Cc4ccc(O)cc4)nn3)CC2)n1`, the Potency is reported as 35.5 µM (active).
For `O=C(C1CC(=O)N(c2ccc3c(c2)OCCO3)C1)N1CCN(Cc2ccccc2)CC1` (centres undefined), the Potency was “inactive”.
With `Cc1ccc(S(=O)(=O)NCCC(=O)Oc2ccc3ccc(=O)oc3c2)cc1` the Potency was “inactive”.
In the case of `CCN=C(S)N1CCN(S(=O)(=O)c2ccc(C)c(C)c2)CC1`, the Potency is reported as “inactive”.
In the case of `CC(=O)Nc1cccc(-c2csc(Nc3cc(C)ccn3)n2)c1`, the Potency is reported as 25.1 µM (active).
For `Cn1c(-c2c(N)n(CCc3ccccc3)c3nc4ccccc4nc23)nc2ccccc21`, the Potency was “inactive”.
In the case of `COC(=O)c1ccc2oc(=O)c(S(=O)(=O)c3ccc(C)cc3)cc2c1`, the Potency is reported as “inactive”.
With `Cc1cc(F)ccc1S(=O)(=O)Nc1ccccc1C(=O)Nc1ccccc1-c1nc2ccccc2[nH]1` the Potency was 39.8 µM (active).
In the case of `O=C(Oc1ccc2ccc(=O)oc2c1)c1cccs1`, the Potency is reported as “inactive”.
With `Cc1ccc(-c2nc(CS(=O)(=O)CC(=O)NCc3ccc4c(c3)OCO4)c(C)o2)cc1` the Potency was “inactive”.
With `CCc1nccn1C(=O)c1cnn2c(C(F)F)cc(-c3ccc(C)cc3)nc12` the Potency was 31.6 µM (active).
`CC(C)Nc1nc(NCCOc2ccccc2Cl)c2sccc2n1` was tested, and the Potency was 22.4 µM (active).
`O=C(NCC1CCCCC1)C1(CC2CC(c3ccc(Cl)cc3)=NO2)CCNCC1` (centres undefined) was tested, and the Potency was 39.8 µM (active).
